Screening results as filed in PubChem BioAssay.
HCV inh: qHTS Assay for Inhibitors of Hepatitis C Virus (HCV) | Huh7.5.1 HCVcc-Cre infection, luciferase reporter, 44 h | Potency, µM (highest dose often 41.8 µM), actives largely listed as inhibitors | actives 3.4% (n = 340,000) | AID 651820, 2012; active = well fitted inhibition curve with a large enough effect; inconclusive = small, poorly fitted or top-dose-only effect, or another doubt; inactive = no such curve, though single readings can be large or run the other way
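A cell-based infection assay in which seeded cells (1,000 per well) receive test compound after 4 h, are inoculated with HCVcc-Cre at approximately 0.5 moi, and are incubated 44 h before luminescence detection.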
VACV Venus inh: qHTS for Stage-Specific Inhibitors of Vaccinia Orthopoxvirus: Venus Reporter Primary qHTS; AID 720580, 2013; actives 0.46% (n = 330,000); Vaccinia virus Venus reporter expression, fluorescence; Potency, µM (doses to about 36.5 µM), most hits filed as inhibitors; calls by dose curve; tested in A549 cells; also: nearly all actives have a fitted effect of over 30% in size
Lassa entry inh: qHTS for Inhibitors of binding or entry into cells for Lassa Virus; Lassa virus pseudotype entry inhibition, cell reporter; actives 1.2% (n = 300,000); AID 540256, 2011; Potency, µM (doses to about 37.9 µM), usual class: inhibitors; calls by dose curve; tested in HEK293 cells; also: nearly all actives have a fitted effect of over 50% in size
FMDV antiviral: High Throughput Screening for Foot and Mouth Disease Virus Antivirals; FMDV antiviral cell-based qHTS; actives 1.2% (n = 410,000); AID 1159524, 2015; Potency, µM (titrated, usually from 57.9 µM), hits mostly inhibitors; calls by dose curve; tested in HEK293T cells; also: read-out not given here; nearly all actives have a fitted effect of over 45% in size
Marburg entry inh: qHTS for inhibitors of binding or entry into cells for Marburg Virus | Marburg virus pseudotyped entry inhibition, cell reporter | AID 540276, 2011 | Potency, µM (doses to about 37.8 µM), hits mostly inhibitors | actives 1.8% (n = 300,000); calls by dose curve; tested in HEK293 cells
VACV mCherry inh: qHTS for Stage-Specific Inhibitors of Vaccinia Orthopoxvirus: mCherry Reporter Primary qHTS. Potency, µM (highest dose often 36.5 µM), most hits filed as inhibitors. Vaccinia virus mCherry reporter infection, fluorescence. actives 0.63% (n = 310,000). AID 720579, 2013; calls by dose curve; tested in A549 cells; also: nearly all actives have a fitted effect of over 35% in size
Numbers stand for hits; 0 = inactive; ? = inconclusive; - = no result shown; [ ] = dose if it differs, or a comment. A selection: hits, their analogues and other compounds. The true share with any hit is near 5.3%.

SMILES | HCV inh | VACV Venus inh | Lassa entry inh | FMDV antiviral | Marburg entry inh | VACV mCherry inh
O=C(COc1ccc(F)cc1Cl)Nc1cc(S(=O)(=O)N2CCOCC2)ccc1N1CCCCC1 | ? | 0 | ? | 0 | ? | 0
CCOc1cccc2cc(-c3nc4sc5c(c4c(=O)[nH]3)CCC(C(C)(C)C)C5)c(=O)oc12 (configuration not stated) | - | 0 | ? | 0 | - | 0
O=C(Nc1cccc(F)c1)C1CCN(S(=O)(=O)c2cccc3nonc23)CC1 | 0 | 0 | 0 | ? | 0 | 0
CC(Nc1oc(-c2ccc(COc3ccccc3)o2)nc1C#N)c1ccccc1 (configuration not stated) | - | 0 | ? | 0 | 0 | ?
NC(N)=N/N=C/c1ccc2cccc(OCc3ccccc3)c2n1 | 13µM | 0 | ? | ? | ? | 0
CC(C)(C)NC(=O)C(c1c[nH]c2ccccc12)N(C(=O)Cn1nnc(-c2ccc(Cl)cc2)n1)c1ccccc1F (configuration not stated) | 10µM | ? | ? | 0 | ? | 0
COc1cc(/C=C/C(=O)c2cccc([N+](=O)[O-])c2)cc(OC)c1OC | 11µM | 0 | ? | 28µM | ? | 0
O=C(c1cnc(N2CCN(c3ncccn3)CC2)c2ccccc12)N1CCN(c2ccccn2)CC1 | ? | 0 | 11µM | 28µM | ? | ?
CCC(=O)Nc1nc(C)c(-c2csc(Nc3ccc(C(=O)O)cc3)n2)s1 | 0 | 0 | 0 | 0 | 0 | ?
COc1ccccc1-c1csc(NC(=O)c2ccc(N3C(=O)CCC3=O)cc2)n1 | 0 | - | - | 18µM | - | -
CCOC(=O)CN1C(=O)NC(c2ccc(Br)cc2)C(C(=O)OC)=C1C (configuration not stated) | - | - | - | - | 0 | -
C[C@H](CO)N1C[C@H](C)[C@@H](CN(C)S(=O)(=O)c2ccccc2)Oc2ccc(NC(=O)Nc3ccccc3)cc2C1=O | 0 | 10µM | - | 0 | - | ?
O=C1C2CC=CCC2C(=O)N1c1ccc(NCCc2ccc(O)cc2)c([N+](=O)[O-])c1 (configuration not stated) | 13µM | 0 | ? | ? | ? | 0
COc1cc(CN(C)C(C)C(=O)Nc2ccc([N+](=O)[O-])cc2Cl)ccc1OC(F)F (configuration not stated) | ? | 0 | ? | ? | ? | 0
CCCCCCOc1ccc(/C(C)=N/NC2=NCCN2)cc1 | 11µM | - | - | 0 | - | -
COc1ccc(NC(=O)c2cc(-c3cc(Cl)ccc3C)n[nH]2)cn1 | - | 0 | - | 0 | - | 0
Cc1ccc(C)c(NC(=O)CCCN2C(=O)C(c3ccccc3)Oc3cccnc32)c1 (configuration not stated) | - | 0 | ? | 0 | - | 0
CCSc1nc2c([nH]c3ccccc32)c(=O)n1-c1ccc(OC)cc1 | - | 0 | 0 | 0 | - | 0
O=C(COc1ccccc1C(=O)Nc1ccccc1)Nc1ccc(-c2ccccc2)cc1 | - | 0 | - | - | - | 0
CN(Cc1ccc2c(c1)CN(C(=O)c1cccc(N(C)C)c1)CCO2)Cc1cc(C2CC2)n[nH]1 | - | 0 | - | 0 | - | 0
Cc1ccc(S(=O)(=O)N(c2cccc(C(F)(F)F)c2)C2C=CS(=O)(=O)C2)cc1 (configuration not stated) | 10µM | 0 | 0 | - | 0 | 0
O=C(NCCN1CCC(n2c(=O)[nH]c3ccccc32)CC1)c1ccccc1 | - | 0 | - | 0 | - | 0
C=C1C=C(C(F)(F)F)n2ncc(C(=O)NCc3ccc(F)cc3)c2N1 | - | 0 | - | - | - | 0
CC1(C)CC2/C(CO)=C/C=C/[C@](C)(O)CC[C@]21O (some centres not stated) | - | 0 | - | 0 | - | 0
O=C1C=C(NC2=CC3OC(c4ccccc4)OCC3OC2=O)CCC1 (configuration not stated) | ? | ? | 10µM | 17.8µM | ? | ?
SMILES | HCV inh | VACV Venus inh | Lassa entry inh | FMDV antiviral | Marburg entry inh | VACV mCherry inh
O=C1c2ccccc2C(=O)N1c1cccc(O)c1 | - | 0 | - | - | - | 0
COc1ccc(NC(=O)N2CCc3nc(-c4ccccc4)c4c(c3C2)CO[C@@H](C)C4)cc1 | - | - | - | - | 0 | -
Cc1ccccc1N1CCN(C2CCCN(C(=O)c3ccccn3)C2)CC1 (configuration not stated) | ? | 0 | ? | 0 | ? | 0
Cc1ccc(CNC(=O)C(C(C)C)N2Cc3ccccc3C2=O)cc1 (configuration not stated) | - | 0 | 0 | 0 | - | 0
Cc1nc2ccc(NC(=O)c3ccc(Cl)c(S(=O)(=O)N(C)c4ccccc4)c3)cc2s1 | ? | ? | ? | 8.9µM | ? | ?
O=C(Cn1ncc2c3ccccc3n(Cc3ccc(F)cc3)c2c1=O)N1CCN(c2ncccn2)CC1 | ? | 0 | ? | ? | ? | 0
CC(C)C1Nc2ccc(S(N)(=O)=O)cc2C2C=CCC21 (configuration not stated) | 11µM | 0 | 0 | 0 | 0 | 0
O=C(NCc1cccnc1)C1CCN(S(=O)(=O)c2cc([N+](=O)[O-])ccc2Cl)CC1 | 0 | ? | 0 | ? | 0 | 14µM
Cc1cccc(CS(=O)(=O)Cc2ccc(C(=O)NC3CCCCCC3)o2)c1 | 0 | - | - | 0 | - | -
COC(=O)c1[nH]c2cc(OC)ccc2c1NC(=O)CN1CCN(c2cccc(C)c2)C(C)C1 (configuration not stated) | 10µM | ? | ? | ? | 16µM | ?
CC(C)c1ccc(C(=O)C[N+]2(C)CCOCC2)cc1 | - | 0 | - | - | - | 0
Cc1nn2c3ccccc3nc2c2ccccc12 | 13µM | - | 0 | 0 | 0 | -
CCn1cc(C(=O)NCc2ccccc2)c(=O)c2cc(S(=O)(=O)N3CCCCCC3)ccc21 | - | 0 | ? | 0 | 0 | ?
O=C(O)c1ccc(C=C(c2nc3ccccc3s2)c2nc3ccccc3s2)cc1 | 0 | 0 | ? | ? | 0 | 0
CC(C)C(=O)N1CCN(c2ccccc2NC(=O)c2ccc([N+](=O)[O-])o2)CC1 | ? | ? | 0 | 0 | 0 | 11.2µM
O=C(OCc1ccccc1)N(CCCCN(CCCNCc1ccccc1)C(=O)OCc1ccccc1)CCCNCc1ccccc1 | 10µM | ? | ? | ? | ? | ?
CC1CC2C(C(O)C[C@]3(C)C2CC[C@]3(O)C(=O)CO)[C@]2(C)C=CC(=O)C=C12 (some centres not stated) | - | 0 | - | 0 | - | 0
Cc1ccc(C(=O)NC(=C(Cl)Cl)S(=O)(=O)c2ccc(C)cc2)cc1 | 0 | ? | ? | 18µM | ? | ?
Cc1cccc(OCc2n(CC(=O)OC3CC(C)CCC3C(C)C)c3ccccc3[n+]2C)c1 (configuration not stated) | 0 | 0 | ? | ? | 2.5µM | ?
C/C(=C\c1ccco1)CN1CCOc2ccc(C(C)(O)COc3ccccc3)cc2C1 (configuration not stated) | - | 0 | - | 0 | - | 0
O=C(O)c1cccc(NC(=O)c2ccccc2NC(=O)c2ccccc2F)c1 | 0.891µM | 0 | 0 | 0 | ? | 0
Cc1nc2ccccn2c1C(=O)CSc1ccccc1Cl | ? | ? | 0 | 25.1µM | ? | -
O=C(COc1ccc(Br)cc1CO)Nc1ccccc1F | 25µM | 0 | 0 | 0 | ? | -
COc1ccc(Nc2cccc3ccccc23)cc1 | 0 | 0 | - | 0 | - | 0
COc1cc(/C=N/NC(=Nc2ccc(C)cc2)c2nc3ccccc3s2)ccc1O | ? | - | 13µM | 17.8µM | ? | -
COC(=O)c1cc(NC(=O)c2cc(C(C)(C)C)nn2Cc2ccc(F)cc2)ccc1N1CCOCC1 | 10µM | - | - | ? | - | -
